Out of some 1,900 compounds screened, about 15 (0.8%) were called active. Cut-off read from the data, not from the text of the source: active = luminescence above about 3900; inactive = the rest. The list is a sample of the results.
Biological target: D(1A) dopamine receptor (Homo sapiens) (UniProt P21728)
Assay: D1 receptor agonism without dopamine, confirmation, mechanism study for D1 allosteric modulator project, cell-based, HEK293 D1, CRE-luciferase, secondary assay 1 (AID 646)
Settings: no dopamine, at 10 µM, stronger effect = higher value

Chain of D(1A) dopamine receptor (Homo sapiens) (P21728 whole entry, looked up): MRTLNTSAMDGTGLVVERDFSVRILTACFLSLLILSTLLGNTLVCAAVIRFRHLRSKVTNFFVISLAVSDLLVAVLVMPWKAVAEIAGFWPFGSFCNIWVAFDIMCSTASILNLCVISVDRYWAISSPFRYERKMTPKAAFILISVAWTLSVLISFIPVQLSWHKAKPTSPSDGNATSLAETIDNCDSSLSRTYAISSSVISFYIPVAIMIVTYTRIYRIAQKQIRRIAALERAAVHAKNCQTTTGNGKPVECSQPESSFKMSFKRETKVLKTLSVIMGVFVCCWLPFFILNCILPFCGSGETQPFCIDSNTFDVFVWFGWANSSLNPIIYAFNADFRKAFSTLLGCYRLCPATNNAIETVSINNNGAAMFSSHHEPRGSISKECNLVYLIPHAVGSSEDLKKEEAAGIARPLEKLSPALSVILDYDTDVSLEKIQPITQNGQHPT

luminescence, inactive:
CCOc1cc(-c2noc(CCC(=O)N3CCOCC3)n2)ccc1OC 1180
COC(=O)[C@H](C(C)C)n1c(C)c(C(C)=O)c(C(C)=O)c1C 1540
N#Cc1nc(Cc2ccccc2)oc1NCCc1ccccc1 1730
Cc1cc(C)c2c(n1)nn1c(-n3ccnc3)cc(C)nc21 1660
CC1CCN(c2oc(-c3ccccc3F)nc2C#N)CC1 1620
Cc1ccc(C2CC(c3cccc(Br)c3)n3nc(N)nc3N2)cc1 (stereo not drawn) 1420
COc1cc(NC(=O)N2CCOCC2)cc(OC)c1 1580
COc1ccc(NC(=O)C2CCCN(S(=O)(=O)c3cccc4cccnc34)C2)cc1OC (stereo not drawn) 1590
CCCc1nc(-c2ccccc2O)n(-c2ccccc2)n1 1710
COc1ccc(-c2nn3c(-c4ccccc4)nnc3s2)cc1OC 1800
O=C(NCc1ccco1)c1cnn2c(C(F)(F)F)cc(-c3ccco3)nc12 1560
Cc1nn(-c2ccccc2)c2c1C(=O)NC(=O)C(C)(C)C2 1740
COc1ccc(-c2nnc(SCC(=O)NC3CCCCC3)o2)cc1OC 1800
c1coc(-c2nc3nc4ccccc4n3nc2-c2ccco2)c1 1610
CC1(C)Cc2ccccc2-c2nc(CN3CCOCC3)[nH]c(=O)c21 1890
CCCCSc1nc2c(c(=O)n1CC)SC(C)C2 (stereo not drawn) 1490
CCOC(=O)c1c(NC(=O)CSc2nnc(Cc3csc(N)n3)n2C)sc(C)c1C 1680
C#CCNc1nc(C(C)C)nc2c1nnn2Cc1ccccc1F 1600
C/C(=C\C(=O)c1ccccc1)Nc1cccc(O)c1 1340
O=S(=O)(c1cccs1)N1CCc2ccccc2C1 1530
COc1ccc(CCNC(=O)CCn2c(=O)oc3ccccc32)cc1OC 1540
COc1ccc(CCN(C)C(=O)C2CCCN(Cc3ccc(OC)c(OC)c3)C2)cc1OC (stereo not drawn) 1520
O=C(C1CCC1)N1CCc2cc(S(=O)(=O)NCc3cccnc3)ccc21 1680
CCOC(=O)c1c(NC(=O)CSc2nnc(CN3CCOCC3)n2C)sc2c1CCCC2 1870
CCSc1ncnc2c(C#N)c3n(c12)CCCCC3 1840
N#Cc1nc(N)nc(N(c2ccccc2)c2ccccc2)n1 1620
COc1ncnc2c1N=C1CC(C)(C)CC(N)=C1S2 1620
N#CCCN1CCN(S(=O)(=O)c2ccc(S(=O)(=O)NC3CCCCC3)cc2)CC1 1130
